# Screening results as filed in PubChem BioAssay.
# EWS-Fli block: EWS/Fli-driven NR0B1 reporter inhibitors, primary screen, A673 cells, NR0B1 luciferase, luminescence, MLPCN library. viability-normalised. inhibition, % at 12.6 µM. 350,000 compounds, 0.67% hits. AID 651661, 2012;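 active = mean inhibition of at least 50% after viability correction, with every replicate also passing that limit; inconclusive = mean reaches 50% but only one of two replicates passes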;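 note: firefly luciferase signal divided by Alamar Blue viability fluorescence both relative to DMSO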
# F508del corr: F508del CFTR correction, initial screen, CFBE line, single point. CFBE cells, YFP halide quenching; stimulated with forskolin plus potentiator P3; % fluorescence drop versus neutral controls. activity (quench increase), % at 7.58 µM. 350,000 compounds, 0.36% hits;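 active = mean added fluorescence quench of at least 8% versus neutral control, with both replicates also reaching 8%; inconclusive = only one of the mean or replicate conditions met; inactive = mean below 8% and not both replicates reaching 8%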;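 note: cells transiently co-express mutant CFTR-F508del with the halide-sensitive YFP; corrector assay measuring rescue of mutant channel to the surface after 24 h compound exposure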
# PAX8 inh HTS: inhibitors of PAX8-driven TPO luciferase reporter, primary screen, RMG-I cells, single concentration | SteadyGlo, 24 h | inhibition, % at 12.6 µM | 360,000 compounds, 1.2% hits | AID 652154, 2013;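 active = mean replicate inhibition at least 60% with every replicate also reaching 60%; inconclusive = only one of the two criteria is met; inactive = mean below 60% and not all replicates reaching 60%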;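 note: luciferase light reporting Pax8 driven TPO promoter activity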
# LGR2 inh: inhibitors of bursicon-induced LGR2 CRE-luciferase signal, primary screen, cell-based, HEK293, CRE-luciferase reporter, bursicon stimulation; bursicon-stimulated, 4 h; inhibition, % at 9.99 µM; 380,000 compounds, 0.35% hits; AID 720647, 2013;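 active = drop in luminescence signal, shown as inhibition above about 50% in the replicate tests, limit read from the data, passing the limit was not always enough; inconclusive = probably only some replicates passing the limit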;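 note: agonist challenge used bursicon conditioned medium at about half maximal strength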
# A number is an active result; . = inactive; ? = inconclusive; / = no result given. Rows were chosen to be rich in hits. Some 1.8% of all compounds tested hit in one or more screens of this group.
SMILES,EWS-Fli block,F508del corr,PAX8 inh HTS,LGR2 inh
N#Cc1nc(NCC(F)F)nc(Nc2cc(F)cc(F)c2)n1,.,8.0,98,.
CN(C)/N=C/c1ccc(OC(=O)c2cccc([N+](=O)[O-])c2)cc1,.,.,.,.
CCn1c(/C=C/Nc2ccccc2)[n+](CC)c2cc(Cl)c(Cl)cc21,69,.,.,.
CC(OC(=O)CCCC(=O)Nc1ccc(F)cc1)C(=O)c1ccccc1 (configuration not stated),.,9.4,.,.
COc1cc(CCNC(=O)CCCn2c(=O)c3cccn3c3cccnc32)cc(OC)c1OC,/,.,.,.
CCN(CC)S(=O)(=O)c1ccc(C(=O)NCc2n[nH]c(=S)n2-c2ccc(Cl)c(Cl)c2)cc1,.,.,.,.
C/C(=N\NC(=O)c1ccccc1Cl)c1ccccn1,.,.,.,.
CCC(=O)Nc1c(C)nn(-c2ccc(C)c(C)c2)c1C,.,.,.,.
C=CCN1C(=O)/C(=C/C=C2/N(CC)c3ccc(S(=O)(=O)N(C)C)cc3N2CC)SC1=S,.,11.4,.,.
O=C(Nc1ccccc1C(=O)NCc1ccco1)Nc1cccc2ccccc12,.,.,61.3,/
CC(C)=CCN1CCN(CCCn2cccn2)CC1CCO (configuration not stated),/,/,.,.
O=C(NC(Nc1nc2ccc([N+](=O)[O-])cc2s1)(C(F)(F)F)C(F)(F)F)c1cccnc1,.,.,93,/
COc1ccc(/C=C2\SC(=O)N(CCC(=O)Nc3ccccc3)C2=O)cc1OC,/,/,.,.
C[C@@H]1CN([C@@H](C)CO)C(=O)Cc2cc(NC(=O)CCCCCC(=O)Nc3ccccc3N)ccc2O[C@@H]1CN(C)Cc1ccc(-c2ccccc2)cc1,.,.,.,/
C[C@H]1CN([C@@H](C)CO)C(=O)Cc2cc(NS(=O)(=O)c3cccs3)ccc2O[C@@H]1CN(C)Cc1ccc(Cl)c(Cl)c1,.,.,/,.
Cc1ccc(S(=O)(=O)NNC(=O)C2CCCCC2)cc1,.,.,.,.
c1csc(-c2nc(NCC3CCCO3)c3ccccc3n2)c1 (configuration not stated),.,.,.,.
O=C(N/N=C/c1cc(Br)ccc1O)C(=O)Nc1ccccc1OC(F)(F)C(F)F,/,/,/,.
CCc1ccc(CNC(=O)C2CCN(S(=O)(=O)N3CCCCC3)CC2)cc1,.,.,81,.
CO[C@@H]1CN(C)C(=O)c2cc(NC(=O)NC3CCCCC3)ccc2OC[C@@H](C)N(CC2CCOCC2)C[C@H]1C,.,.,.,.
Fc1ccccc1OCCSc1ncnc2nc[nH]c12,.,.,.,.
COc1ccc(S(=O)(=O)Nc2ccc3c(c2)CC(=O)N([C@H](C)CO)C[C@H](C)[C@@H](CN(C)Cc2ccc(Cl)c(Cl)c2)O3)cc1,.,.,75,.
Cc1ccc2nc(-c3cc(-c4ccccc4)no3)cn2c1,69,.,.,/
Cc1ccc(-c2nc(CSc3nc4ccccc4c(=O)n3CCO)cs2)cc1,.,/,.,.
CCN(CC)S(=O)(=O)c1cccc(C(=O)NCC(c2ccccc2)N(C)C)c1 (configuration not stated),.,.,.,.
SMILES,EWS-Fli block,F508del corr,PAX8 inh HTS,LGR2 inh
COc1ccc2c(c1)c1ccc3c(c1n2C)C(=O)C=CC3=O,60.1,.,.,.
CN(C)CC(=O)N1CCCCN2[C@H](C1)[C@@H](c1ccc(/C=C/c3ccccc3)cc1)[C@@H]2CO,.,.,.,.
C#CCN(C[C@@H]1[C@@H](OC(=O)Nc2cccs2)[C@@H](OC(=O)Nc2cccs2)C[C@H](C(=O)OC)[C@@H]1C(=O)OC)S(=O)(=O)c1ccc(C)cc1,.,.,.,.
C[C@@H]1CN([C@H](C)CO)C(=O)c2cc(C#Cc3ccccn3)cnc2O[C@H]1CN(C)C(=O)c1ccccn1,.,.,/,.
O=C(Nc1cccc(NC(=O)c2ccccc2Cl)c1)c1ccc([N+](=O)[O-])o1,.,.,98,.
COCCCNC(=O)c1cc(-c2cccnc2)nc2ccccc12,.,.,.,.
Cc1nn(CC(=O)Nc2ccc3c(c2)OCO3)c(C)c1Cl,.,.,.,.
CC(C)C1C(=O)N(Cc2cn(CCC3OCCCO3)nn2)CCS(=O)(=O)N1Cc1ccc(-c2ccc(Cl)nc2)cc1 (configuration not stated),.,.,73.8,.
OC[C@@H]1[C@@H](c2ccccc2)C2(CN(Cc3ccccc3F)C2)N1Cc1ccccc1F,.,10,.,.
C[C@@H]1CN([C@@H](C)CO)C(=O)c2cc(N(C)C)ccc2O[C@H]1CN(C)Cc1ccc(Oc2ccccc2)cc1,.,.,.,.
CCc1ccc(NC(=O)Cn2c3[n+](c4c(F)c(F)ccc42)CCCCC3)cc1,.,.,76,.
C[C@@H]1CCCCO[C@H](CN(C)CC2CCCCC2)[C@@H](C)CN([C@H](C)CO)C(=O)c2cc(NC(=O)Nc3ccc(C(F)(F)F)cc3)ccc2O1,.,.,.,.
Cn1c2c(c(=O)n(C)c1=O)C(C(F)(F)F)(C(F)(F)F)N=C(CCC1CCCCC1)N2,.,.,.,75
CCCCOC(=O)c1nnc(-c2ccccc2)o1,.,.,.,.
Cc1ccc(S(=O)(=O)Nc2ccc3c(c2)C(=O)N([C@H](C)CO)C[C@H](C)[C@@H](CN(C)S(=O)(=O)c2ccc(Cl)cc2)OCCCC[C@H](C)O3)cc1,.,.,95,.
CO[C@H]1CN(C)C(=O)c2cc(NC(=O)C3CC3)ccc2OC[C@@H](C)N(Cc2cncnc2)C[C@@H]1C,.,.,.,.
Cc1[nH]n(-c2ccccc2)c(=O)c1N=Nc1cccc(C(=O)O)c1,62,.,65,.
COc1cc(-c2cnc3c(NC=O)cc(-c4ccc(S(C)(=O)=O)cc4)cn23)cc(OC)c1OC,.,.,62,.
Cc1ccc(S(=O)(=O)Nc2ccc3c(c2)C(=O)N([C@@H](C)CO)C[C@H](C)[C@H](CN(C)C(=O)Nc2cccc4ccccc24)OCCCC[C@@H](C)O3)cc1,.,.,.,.
Cc1cc2ccccc2cc1C(=O)c1ccccc1,.,.,.,.
C[C@H]1CN([C@@H](C)CO)C(=O)Cc2cc(NC(=O)NC3CCCCC3)ccc2O[C@H]1CN(C)S(=O)(=O)c1ccc(Cl)cc1,.,.,79,.
C[C@H]1CCCCO[C@H](CN(C)Cc2ccc(Cl)c(Cl)c2)[C@@H](C)CN([C@@H](C)CO)C(=O)c2cc(NS(=O)(=O)c3ccccc3)ccc2O1,.,.,.,.
Cc1ccc(S(=O)(=O)N(C)C[C@H]2OCCCC[C@H](C)Oc3ccc(NS(=O)(=O)c4ccc(Cl)cc4)cc3C(=O)N([C@@H](C)CO)C[C@H]2C)cc1,.,.,.,.
CSC1=NC(C(Cl)(Cl)Cl)N=C(c2ccc(C)cc2)N1 (configuration not stated),59.5,.,.,.
COc1cc(/C=C/C(=O)OCC(=O)Nc2ccc(C)c(S(=O)(=O)N3CCCCC3)c2)ccc1O,/,/,.,.
Cc1ccc(-c2nc(NC(=O)c3nn(C)cc3[N+](=O)[O-])sc2C)cc1,58.3,.,/,.
N#C/C(=C\c1cccnc1)c1ccccn1,.,.,.,.
